In PubChem BioAssay AID1159580 (chemical genetic matrix, 2015):
Values joined by “and” are separate entries in the source; they are usually repeats but may differ in a detail not shown here. Identical values can stand only once. Out of some 5,500 compounds screened, about 2,000 (36%) were called active. Another 18% or so got no clear call; they are omitted. No stated cut-off is given here; in the data, active means normalized growth mostly below about 0.91 (no sharp cut-off); inconclusive means no clear call, values can overlap the other calls; inactive means mostly above about 0.92. This is one part of the list.

Experiment: chemical genetic growth profiling, strain panel (AID 1159580);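 further: tested at 20 µM; growth read once vehicle control cultures reached saturation at 30 °C; 1 = growth at the plate median or of vehicle wells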
Details: S. cerevisiae deletion strains, growth OD

Measured: normalized growth

O=c1cc(-c2cc(O)c(O)c(O)c2)oc2cc(O)cc(O)c12
inactive: locus YAL013W, strain DEP1, stronger effect = lower value 0.997 | locus YAL026C, strain drs2, stronger effect = lower value 0.927 | locus YAL030W, strain snc1, stronger effect = lower value 1.01 | locus YBL061C, strain skt5, stronger effect = lower value 0.942 | locus YBR009C, strain hhf1, stronger effect = lower value 0.95 | locus YBR021W, strain FUR4, stronger effect = lower value 1.07 | locus YBR171W, strain sec66, stronger effect = lower value 1 | locus YBR229C, strain ROT2, stronger effect = lower value 0.988 | locus YBR279W, strain paf1, stronger effect = lower value 0.935 | locus YCL011C, strain gbp2, stronger effect = lower value 0.946 | locus YCL016C, strain dcc1, stronger effect = lower value 0.94 | locus YCL029C, strain bik1, stronger effect = lower value 0.988 | locus YCL061C, strain MRC1, stronger effect = lower value 0.942 | locus YCL069W, strain vba3, stronger effect = lower value 0.997 | locus YCR088W, strain abp1, stronger effect = lower value 0.995 | locus YDL005C, strain med2, stronger effect = lower value 1.02 | locus YDL035C, strain GPR1, stronger effect = lower value 0.992 | locus YDL040C, strain nat1, stronger effect = lower value 1.04 | locus YDL074C, strain BRE1, stronger effect = lower value 0.957 | locus YDL101C, strain DUN1, stronger effect = lower value 1.01 | locus YDL134C, strain PPH21, stronger effect = lower value 1.05 | locus YDL185W, strain tfp1, stronger effect = lower value 0.941 | locus YDL192W, strain arf1, stronger effect = lower value 0.971 | locus YDR001C, strain nth1, stronger effect = lower value 1.01 | locus YDR101C, strain arx1, stronger effect = lower value 1.01 | locus YDR137W, strain rgp1, stronger effect = lower value 0.992 | locus YDR159W, strain sac3, stronger effect = lower value 1.05 | locus YDR162C, strain NBP2, stronger effect = lower value 1.03 | locus YDR195W, strain ref2 1.05 | locus YDR297W, strain sur2, stronger effect = lower value 0.971 | locus YDR318W, strain mcm21, stronger effect = lower value 0.995 | locus YDR334W, strain swr1, stronger effect = lower value 0.978 | locus YDR335W, strain msn5, stronger effect = lower value 0.986 | locus YDR388W, stronger effect = lower value 0.996 | locus YDR392W, strain spt3, stronger effect = lower value 0.893 | locus YDR502C, strain sam2, stronger effect = lower value 0.984 | locus YEL003W, strain gim4, stronger effect = lower value 0.957 | locus YEL037C, strain rad23, stronger effect = lower value 0.979 | locus YEL061C, strain CIN8 (second series), stronger effect = lower value 1 | locus YEL061C, strain CIN8, stronger effect = lower value 1 | locus YER015W, strain faa2, stronger effect = lower value 0.984 | locus YER016W, strain bim1, stronger effect = lower value 1 | locus YER110C, stronger effect = lower value 0.996 | locus YER111C, strain swi4, stronger effect = lower value 0.965 | locus YER155C, strain BEM2 (second series), stronger effect = lower value 0.938 | locus YER155C, strain BEM2, stronger effect = lower value 1.03 | locus YER167W, strain BCK2, stronger effect = lower value 1.01 | locus YFR010W, strain ubp6, stronger effect = lower value 0.942 | locus YGL078C, strain dbp3, stronger effect = lower value 0.979 | locus YGL086W, strain mad1, stronger effect = lower value 1.01 | locus YGL167C, strain pmr1, stronger effect = lower value 0.988 | locus YGL173C, strain kem1, stronger effect = lower value 0.967 | locus YGL227W, strain vid30, stronger effect = lower value 1.01 | locus YGL240W, strain doc1, stronger effect = lower value 1.02 | locus YGL248W, strain PDE1, stronger effect = lower value 1.01 | locus YGL253W, strain hxk2, stronger effect = lower value 0.948 | locus YGR135W, strain pre9, stronger effect = lower value 0.96 | locus YGR252W, strain gcn5, stronger effect = lower value 1 | locus YHR013C, strain ard1, stronger effect = lower value 0.904 | locus YHR027C, strain rpn1, stronger effect = lower value 0.978 | locus YHR030C, strain SLT2, stronger effect = lower value 0.989 and 1.07 | locus YHR079C, strain IRE1 (second series), stronger effect = lower value 1.02 | locus YHR079C, strain IRE1, stronger effect = lower value 1.06 | locus YHR094C, strain hxt1, stronger effect = lower value 1.02 | locus YHR129C, strain ARP1, stronger effect = lower value 0.986 | locus YHR142W, strain chs7, stronger effect = lower value 0.911 | locus YHR200W, strain rpn10, stronger effect = lower value 0.97 | locus YIL066C, strain RNR3, stronger effect = lower value 0.989 | locus YIL073C, strain SPO22, stronger effect = lower value 0.964 | locus YIL125W, strain kgd1, stronger effect = lower value 0.985 | locus YIR030C, strain dcg1, stronger effect = lower value 1 | locus YJL092W, strain hpr5, stronger effect = lower value 0.996 | locus YJL095W, strain BCK1 (second series), stronger effect = lower value 0.95 | locus YJL095W, strain BCK1, stronger effect = lower value 0.973 and 1.01 | locus YJL115W, strain asf1, stronger effect = lower value 1.01 | locus YJL129C, strain trk1, stronger effect = lower value 0.991 | locus YJL134W, strain LCB3, stronger effect = lower value 0.994 | locus YJL154C, strain vps35, stronger effect = lower value 1.02 | locus YJL164C, strain tpk1, stronger effect = lower value 0.954 | locus YJL166W, strain qcr8, stronger effect = lower value 0.957 | locus YJL168C, strain set2, stronger effect = lower value 0.998 | locus YJL187C, strain SWE1 (second series), stronger effect = lower value 0.974 | locus YJL187C, strain SWE1, stronger effect = lower value 0.986 | locus YJR043C, strain POL32, stronger effect = lower value 1 | locus YJR066W, strain TOR1, stronger effect = lower value 0.981
active: locus YAL021C, strain ccr4, stronger effect = lower value 0.901 | locus YBR023C, strain chs3, stronger effect = lower value 0.897 | locus YBR231C, strain swc5, stronger effect = lower value 0.909 | locus YDR069C, strain doa4, stronger effect = lower value 0.855
